Records with an inconclusive call do not appear. Calls of active or inactive are those of the source. Unless noted, calls come from the whole dose curve; as a rule, active = well fitted curve in the direction sought with a large enough effect; inconclusive = small, poorly fitted or top-dose-only effect, or another doubt; inactive = no such curve, though single readings can be large; an effect the other way counts as inactive or inconclusive.
Experiments:
[1] = molecular target: Ubiquitin carboxyl-terminal hydrolase 1 (Homo sapiens) (UniProt O94782); test: Inhibitors of USP1/UAF1: Pilot qHTS (AID 504865);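 note: rhodamine fluorescence freed from ubiquitin-rhodamine substrate followed over time; top concentration of the series differs between compounds; nearly all actives have a fitted effect of over 35% in size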
Sequence of Ubiquitin carboxyl-terminal hydrolase 1 (Homo sapiens) (O94782 whole entry, looked up): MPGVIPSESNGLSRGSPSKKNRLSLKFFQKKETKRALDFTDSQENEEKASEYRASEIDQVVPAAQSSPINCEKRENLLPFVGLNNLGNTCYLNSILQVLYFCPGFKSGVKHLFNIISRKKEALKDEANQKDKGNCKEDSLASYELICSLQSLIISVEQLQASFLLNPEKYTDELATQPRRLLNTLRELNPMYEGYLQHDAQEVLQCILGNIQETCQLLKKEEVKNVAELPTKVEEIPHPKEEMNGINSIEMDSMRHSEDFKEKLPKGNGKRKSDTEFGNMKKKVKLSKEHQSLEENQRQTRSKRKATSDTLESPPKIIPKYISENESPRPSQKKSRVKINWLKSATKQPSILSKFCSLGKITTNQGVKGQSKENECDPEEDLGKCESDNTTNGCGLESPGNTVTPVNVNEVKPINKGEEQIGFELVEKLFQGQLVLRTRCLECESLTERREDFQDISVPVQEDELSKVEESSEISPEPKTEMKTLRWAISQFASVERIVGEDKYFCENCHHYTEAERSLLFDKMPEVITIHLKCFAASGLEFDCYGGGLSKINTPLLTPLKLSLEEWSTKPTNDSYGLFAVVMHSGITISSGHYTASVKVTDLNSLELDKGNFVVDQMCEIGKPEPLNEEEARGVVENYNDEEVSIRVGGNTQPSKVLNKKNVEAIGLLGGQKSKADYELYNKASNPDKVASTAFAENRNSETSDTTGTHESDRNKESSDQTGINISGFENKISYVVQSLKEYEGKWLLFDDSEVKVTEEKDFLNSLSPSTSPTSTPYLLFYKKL
Outline: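 1nM USP1/UAF1 + cpd, 15 min RT; start w/ Ub-Rho 150nM final; kinetic FL 480/540 nm, 6 reads q60 s. Buffer 50mM HEPES pH 7.8, 0.5mM EDTA, 1mM TCEP, 0.01% Tween-20, 0.1 mg/ml BSA.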

[2] = molecular target: Luciferin 4-monooxygenase (Photinus pyralis) (UniProt P08659); test: Biochemical firefly luciferase enzyme assay for NPC (AID 624030);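 note: purified P. pyralis luciferase at 10 nM with luciferin and ATP substrate; nearly all actives have a fitted effect of over 70% in size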
Sequence of Luciferin 4-monooxygenase (Photinus pyralis) (P08659 whole entry, looked up): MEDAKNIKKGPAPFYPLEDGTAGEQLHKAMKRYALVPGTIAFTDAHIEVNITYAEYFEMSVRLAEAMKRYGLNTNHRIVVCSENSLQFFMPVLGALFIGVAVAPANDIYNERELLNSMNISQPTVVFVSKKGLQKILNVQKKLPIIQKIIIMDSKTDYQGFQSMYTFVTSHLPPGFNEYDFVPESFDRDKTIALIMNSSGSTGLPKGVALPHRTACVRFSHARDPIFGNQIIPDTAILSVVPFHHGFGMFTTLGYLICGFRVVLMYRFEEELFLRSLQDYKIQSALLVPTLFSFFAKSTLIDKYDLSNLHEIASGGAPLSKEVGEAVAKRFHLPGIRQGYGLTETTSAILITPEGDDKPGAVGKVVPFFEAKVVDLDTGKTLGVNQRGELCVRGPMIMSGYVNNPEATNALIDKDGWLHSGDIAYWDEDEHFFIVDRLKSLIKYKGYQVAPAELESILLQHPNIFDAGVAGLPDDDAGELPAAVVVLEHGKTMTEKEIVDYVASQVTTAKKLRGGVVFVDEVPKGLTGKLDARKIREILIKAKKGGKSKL
Outline: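 Purified P. pyralis luciferase at 10 nM in 50 mM Tris Acetate (final), luminescence read within 5 minutes of enzyme addition to compounds. Activity normalised to PTC124 versus DMSO; concentration-response curves classed by r2, magnitude and activity.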

[3] = S16 Schwann cell viability assay (CellTiter-Glo assay) (AID 624031);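 note: native untransfected S16 rat Schwann cells; nearly all actives have a fitted effect of over 70% in size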
Outline: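 Counter-screen for cytotoxicity: parental S16 rat Schwann cells lacking the PMP22 reporters, treated 24 h with compound, viability from cellular ATP by CellTiter-Glo luminescence, normalized to DMSO (0%) and no-cell wells.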

[4] = S16 Schwann cell PMP22 intronic element beta-lactamase assay (AID 624044; calls by dose curve; note: nearly all actives have a fitted effect of over 15% in size); conditions: S16 rat Schwann cells, PMP22 element beta-lactamase FRET, 24 h; ratio activity, negative = inhibition: at 38.3 µM (top of the series) unless noted
Outline: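 Beta-lactamase reporter under a PMP22 intronic regulatory element in stable S16 rat Schwann cells; 24 h compound exposure. 460 nm blue signal normalized between DMSO (0%) and potassium clavulanate, with 535 nm FRET tracking viability; curves classed by r2 and response.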

[5] = molecular target: Cytochrome P450 2D6 (Homo sapiens) (UniProt P10635); test: Cytochrome P450 family 2 subfamily D member 6 (CYP2D6) small molecule antagonists: luciferase biochemical (cell-free) qHTS assay (AID 1645840; active = well fitted curve in the direction sought with a large enough effect in the repeat runs; an effect the other way counts as inactive or inconclusive; note: nearly all actives have a fitted effect of over 55% in size)
Sequence of Cytochrome P450 2D6 (Homo sapiens) (P10635 whole entry, looked up): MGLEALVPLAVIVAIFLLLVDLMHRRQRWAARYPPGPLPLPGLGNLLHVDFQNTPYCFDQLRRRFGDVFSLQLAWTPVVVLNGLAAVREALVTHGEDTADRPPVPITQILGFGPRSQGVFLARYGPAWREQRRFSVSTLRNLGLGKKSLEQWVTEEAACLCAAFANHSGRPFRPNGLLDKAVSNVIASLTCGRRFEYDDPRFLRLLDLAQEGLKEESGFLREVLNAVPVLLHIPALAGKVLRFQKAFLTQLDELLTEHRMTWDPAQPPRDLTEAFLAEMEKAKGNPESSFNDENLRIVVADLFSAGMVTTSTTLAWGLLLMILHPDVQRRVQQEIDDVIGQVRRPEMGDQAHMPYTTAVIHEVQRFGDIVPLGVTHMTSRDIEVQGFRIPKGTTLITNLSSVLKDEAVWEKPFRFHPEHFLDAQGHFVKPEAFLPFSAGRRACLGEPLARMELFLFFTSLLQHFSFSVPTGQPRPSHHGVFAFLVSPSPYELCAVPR
Outline: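 P450-Glo CYP2D6 system: proluciferin substrate converted by enzyme to luciferin, read by luminescence proportional to activity. Enzyme-substrate mix with compound 10 min at room temperature, then NADPH regeneration 1 h before detection reagent.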

[6] = molecular target: Cytochrome P450 3A4 (Homo sapiens) (UniProt P08684); test: Cytochrome P450 family 3 subfamily A member 4 (CYP3A4) small molecule antagonists: luciferase qHTS assay (AID 1645841; active = well fitted curve in the direction sought with a large enough effect in the repeat runs; an effect the other way counts as inactive or inconclusive; note: nearly all actives have a fitted effect of over 45% in size)
Sequence of Cytochrome P450 3A4 (Homo sapiens) (P08684 whole entry, looked up): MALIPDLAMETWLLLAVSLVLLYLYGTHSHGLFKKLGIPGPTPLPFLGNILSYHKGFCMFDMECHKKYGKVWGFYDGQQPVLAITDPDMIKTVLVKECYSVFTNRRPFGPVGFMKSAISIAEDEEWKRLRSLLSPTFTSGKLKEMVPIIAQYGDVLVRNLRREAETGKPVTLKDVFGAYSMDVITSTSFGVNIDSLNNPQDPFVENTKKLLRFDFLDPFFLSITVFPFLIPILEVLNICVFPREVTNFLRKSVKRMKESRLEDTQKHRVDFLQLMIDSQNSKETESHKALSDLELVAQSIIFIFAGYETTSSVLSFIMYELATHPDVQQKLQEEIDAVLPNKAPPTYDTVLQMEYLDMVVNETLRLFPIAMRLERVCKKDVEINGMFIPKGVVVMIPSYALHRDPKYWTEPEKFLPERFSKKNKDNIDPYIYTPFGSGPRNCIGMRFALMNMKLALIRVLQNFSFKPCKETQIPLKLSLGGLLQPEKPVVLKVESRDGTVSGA
Outline: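 P450-Glo CYP3A4 enzyme with proluciferin substrate preincubated 10 min with compound at room temperature, then NADPH regeneration 1 h. Luciferin detection reagent added for 20 min; luminescence recorded. Ketoconazole positive control.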

[7] = molecular target: Cytochrome P450 2C9 (Homo sapiens) (UniProt P11712); test: Cytochrome P450 family 2 subfamily C member 9 (CYP2C9) small molecule antagonists: luciferase biochemical (cell-free) qHTS assay (AID 1645842; active = well fitted curve in the direction sought with a large enough effect in the repeat runs; an effect the other way counts as inactive or inconclusive; note: nearly all actives have a fitted effect of over 55% in size)
Sequence of Cytochrome P450 2C9 (Homo sapiens) (P11712 whole entry, looked up): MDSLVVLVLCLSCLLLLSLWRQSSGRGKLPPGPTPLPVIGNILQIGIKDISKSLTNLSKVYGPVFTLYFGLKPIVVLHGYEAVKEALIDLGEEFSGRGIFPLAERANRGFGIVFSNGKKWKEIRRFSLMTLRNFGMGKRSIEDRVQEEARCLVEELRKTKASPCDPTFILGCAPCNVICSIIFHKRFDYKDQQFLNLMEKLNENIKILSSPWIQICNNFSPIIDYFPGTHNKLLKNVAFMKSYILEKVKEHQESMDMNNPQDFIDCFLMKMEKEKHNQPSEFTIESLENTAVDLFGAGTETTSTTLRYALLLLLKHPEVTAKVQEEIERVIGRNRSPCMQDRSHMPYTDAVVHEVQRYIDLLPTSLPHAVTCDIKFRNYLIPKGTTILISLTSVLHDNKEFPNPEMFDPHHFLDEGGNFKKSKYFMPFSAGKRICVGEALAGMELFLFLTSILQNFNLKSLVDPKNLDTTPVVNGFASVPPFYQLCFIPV
Outline: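 P450-Glo CYP2C9 system: proluciferin substrate with enzyme in mix containing 0.4% BSA, 10 min at room temperature, then NADPH regeneration solution added and incubated 1 h at 37C. Detection reagent stopped reaction; luminescence read after 20 min as RLU.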

[8] = qHTS profiling for inhibitors of Plasmodium falciparum proliferation (AID 504749); note: nearly all actives have a fitted effect of over 60% in size; note: potency is the fitted concentration of half-maximal effect; conditions: P. falciparum in erythrocytes, SYBR Green DNA, 72 h
Outline: (§1)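 SYBR Green fluorescence (ex 485 nm, em 535 nm) reports parasite DNA after 72 h compound exposure of infected red cells at 0.3% parasitemia, 2.5% hematocrit; signal normalized to 0.29 uM artemisinin and vehicle wells.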

3D7 = test: as above; conditions: P. falciparum in erythrocytes, SYBR Green DNA, 72 h; series mostly up to 28.7 µM
Outline: as §1

7G8 = test: as above; conditions: P. falciparum in erythrocytes, SYBR Green DNA, 72 h; series mostly up to 12.8 µM
Outline: as §1

AA1029 = test: as above; conditions: P. falciparum in erythrocytes, SYBR Green DNA, 72 h; series mostly up to 28.7 µM
Outline: as §1

AS120 = test: as above; conditions: P. falciparum in erythrocytes, SYBR Green DNA, 72 h; series mostly up to 28.7 µM
Outline: as §1

ATS189 = test: as above; conditions: P. falciparum in erythrocytes, SYBR Green DNA, 72 h; series mostly up to 28.7 µM
Outline: as §1

ATS95 = test: as above; conditions: P. falciparum in erythrocytes, SYBR Green DNA, 72 h; series mostly up to 28.7 µM
Outline: as §1

C2A = test: as above; conditions: P. falciparum in erythrocytes, SYBR Green DNA, 72 h; series mostly up to 28.7 µM
Outline: as §1

CP191 = test: as above; conditions: P. falciparum in erythrocytes, SYBR Green DNA, 72 h; series mostly up to 28.7 µM
Outline: as §1

CP192 = test: as above; conditions: P. falciparum in erythrocytes, SYBR Green DNA, 72 h; series mostly up to 28.7 µM
Outline: as §1

CP194 = test: as above; conditions: P. falciparum in erythrocytes, SYBR Green DNA, 72 h; series mostly up to 28.7 µM
Outline: as §1

CP201 = test: as above; conditions: P. falciparum in erythrocytes, SYBR Green DNA, 72 h; series mostly up to 28.7 µM
Outline: as §1

CP203 = test: as above; conditions: P. falciparum in erythrocytes, SYBR Green DNA, 72 h; series mostly up to 28.7 µM
Outline: as §1

CP211 = test: as above; conditions: P. falciparum in erythrocytes, SYBR Green DNA, 72 h; series mostly up to 28.7 µM
Outline: as §1

CP215 = test: as above; conditions: P. falciparum in erythrocytes, SYBR Green DNA, 72 h; series mostly up to 28.7 µM
Outline: as §1

CP217 = test: as above; conditions: P. falciparum in erythrocytes, SYBR Green DNA, 72 h; series mostly up to 28.7 µM
Outline: as §1

CP237 = test: as above; conditions: P. falciparum in erythrocytes, SYBR Green DNA, 72 h; series mostly up to 28.7 µM
Outline: as §1

CP238 = test: as above; conditions: P. falciparum in erythrocytes, SYBR Green DNA, 72 h; series mostly up to 28.7 µM
Outline: as §1

CP247 = test: as above; conditions: P. falciparum in erythrocytes, SYBR Green DNA, 72 h; series mostly up to 28.7 µM
Outline: as §1

CP250 = test: as above; conditions: P. falciparum in erythrocytes, SYBR Green DNA, 72 h; series mostly up to 12.8 µM
Outline: as §1

CP252 = test: as above; conditions: P. falciparum in erythrocytes, SYBR Green DNA, 72 h; series mostly up to 12.8 µM
Outline: as §1

CP256 = test: as above; conditions: P. falciparum in erythrocytes, SYBR Green DNA, 72 h; series mostly up to 28.7 µM
Outline: as §1

CP260 = test: as above; conditions: P. falciparum in erythrocytes, SYBR Green DNA, 72 h; series mostly up to 28.7 µM
Outline: as §1

CP262 = test: as above; conditions: P. falciparum in erythrocytes, SYBR Green DNA, 72 h; series mostly up to 28.7 µM
Outline: as §1

CP265 = test: as above; conditions: P. falciparum in erythrocytes, SYBR Green DNA, 72 h; series mostly up to 12.8 µM
Outline: as §1

CP268 = test: as above; conditions: P. falciparum in erythrocytes, SYBR Green DNA, 72 h; series mostly up to 28.7 µM
Outline: as §1

CP269 = test: as above; conditions: P. falciparum in erythrocytes, SYBR Green DNA, 72 h; series mostly up to 28.7 µM
Outline: as §1

CP286 = test: as above; conditions: P. falciparum in erythrocytes, SYBR Green DNA, 72 h; series mostly up to 28.7 µM
Outline: as §1

CP291 = test: as above; conditions: P. falciparum in erythrocytes, SYBR Green DNA, 72 h; series mostly up to 28.7 µM
Outline: as §1

CP297 = test: as above; conditions: P. falciparum in erythrocytes, SYBR Green DNA, 72 h; series mostly up to 28.7 µM
Outline: as §1

CP305 = test: as above; conditions: P. falciparum in erythrocytes, SYBR Green DNA, 72 h; series mostly up to 28.7 µM
Outline: as §1

CP315 = test: as above; conditions: P. falciparum in erythrocytes, SYBR Green DNA, 72 h; series mostly up to 28.7 µM
Outline: as §1

CP325 = test: as above; conditions: P. falciparum in erythrocytes, SYBR Green DNA, 72 h; series mostly up to 28.7 µM
Outline: as §1

CP329 = test: as above; conditions: P. falciparum in erythrocytes, SYBR Green DNA, 72 h; series mostly up to 28.7 µM
Outline: as §1

CP335 = test: as above; conditions: P. falciparum in erythrocytes, SYBR Green DNA, 72 h; series mostly up to 12.8 µM
Outline: as §1

DFO2036 = test: as above; conditions: P. falciparum in erythrocytes, SYBR Green DNA, 72 h; series mostly up to 28.7 µM
Outline: as §1

DIV14 = test: as above; conditions: P. falciparum in erythrocytes, SYBR Green DNA, 72 h; series mostly up to 28.7 µM
Outline: as §1

DIV30 = test: as above; conditions: P. falciparum in erythrocytes, SYBR Green DNA, 72 h; series mostly up to 28.7 µM
Outline: as §1

Dd2 = test: as above; conditions: P. falciparum in erythrocytes, SYBR Green DNA, 72 h; series mostly up to 28.7 µM
Outline: as §1

ECU = test: as above; conditions: P. falciparum in erythrocytes, SYBR Green DNA, 72 h; series mostly up to 28.7 µM
Outline: as §1

FAB9 = test: as above; conditions: P. falciparum in erythrocytes, SYBR Green DNA, 72 h; series mostly up to 28.7 µM
Outline: as §1

GB4 = test: as above; conditions: P. falciparum in erythrocytes, SYBR Green DNA, 72 h; series mostly up to 28.7 µM
Outline: as §1

HB3 = test: as above; conditions: P. falciparum in erythrocytes, SYBR Green DNA, 72 h; series mostly up to 28.7 µM
Outline: as §1

ICS = test: as above; conditions: P. falciparum in erythrocytes, SYBR Green DNA, 72 h; series mostly up to 28.7 µM
Outline: as §1

JCK = test: as above; conditions: P. falciparum in erythrocytes, SYBR Green DNA, 72 h; series mostly up to 28.7 µM
Outline: as §1

N140 = test: as above; conditions: P. falciparum in erythrocytes, SYBR Green DNA, 72 h; series mostly up to 28.7 µM
Outline: as §1

P93_24 = test: as above; conditions: P. falciparum in erythrocytes, SYBR Green DNA, 72 h; series mostly up to 28.7 µM
Outline: as §1

P94_40 = test: as above; conditions: P. falciparum in erythrocytes, SYBR Green DNA, 72 h; series mostly up to 28.7 µM
Outline: as §1

PAD = test: as above; conditions: P. falciparum in erythrocytes, SYBR Green DNA, 72 h; series mostly up to 28.7 µM
Outline: as §1

PC26 = test: as above; conditions: P. falciparum in erythrocytes, SYBR Green DNA, 72 h; series mostly up to 28.7 µM
Outline: as §1

TAB109 = test: as above; conditions: P. falciparum in erythrocytes, SYBR Green DNA, 72 h; series mostly up to 12.8 µM
Outline: as §1

TAB113 = test: as above; conditions: P. falciparum in erythrocytes, SYBR Green DNA, 72 h; series mostly up to 28.7 µM
Outline: as §1

TAB165 = test: as above; conditions: P. falciparum in erythrocytes, SYBR Green DNA, 72 h; series mostly up to 28.7 µM
Outline: as §1

W2 = test: as above; conditions: P. falciparum in erythrocytes, SYBR Green DNA, 72 h; series mostly up to 12.8 µM
Outline: as §1

Measured: Potency

O=[As]O[As]=O (configuration not stated)
active: [8]; parasite line A 8.91 µM | [8]; parasite line B 8.91 µM | 3D7 11.2 µM | 7G8 3.98 µM | AA1029 11.2 µM | AS120 11.2 µM | ATS189 8.91 µM | ATS95 10 µM | C2A 12.6 µM | CP191 11.2 µM | CP192 9.53 µM | CP194 13.5 µM | CP201 13.5 µM | CP203 10.7 µM | CP211 12 µM | CP215 13.5 µM | CP217 7.94 µM | CP237 11.2 µM | CP238 8.91 µM | CP247 7.94 µM | CP250 7.94 µM | CP252 12.6 µM | CP256 8.91 µM | CP260 6.31 µM | CP265 12.6 µM | CP268 15.1 µM | CP269 6.01 µM | CP286 8.91 µM | CP291 6.75 µM | CP297 9.53 µM | CP305 8.49 µM | CP315 13.5 µM | CP325 6.75 µM | CP329 15.1 µM | CP335 7.57 µM | DFO2036 12.6 µM | DIV14 6.01 µM | DIV30 8.49 µM | Dd2 7.94 µM | ECU 8.91 µM | FAB9 11.2 µM | GB4 8.49 µM | HB3 11.2 µM | ICS 7.08 µM | JCK 11.2 µM | N140 7.94 µM | P93_24 5.01 µM | P94_40 7.08 µM | PAD 8.91 µM | PC26 15.1 µM | TAB109 7.08 µM | TAB113 7.94 µM | TAB165 6.31 µM | W2 4.26 µM
inactive: [1] | [2] | [3] | [4] | [5] | [6] | [7] | CP262

From PubChem BioAssay (NCATS)
